The entries come from a sample that favours hits as a whole.
HIV RNase H inh-1: blocks HIV-1 RNase H cleavage of RNA/DNA duplex | P04585 | RT-RNase H RNA/DNA duplex cleavage, fluorescence | inhibition, % at 10 µM | 65,000 tested, 1.9% active | AID 565; in the data active = inhibition above about 50%
RmlC RmlD mix: RmlC/RmlD inhibition, mixture screen; RmlC/RmlD coupled enzyme inhibition, 384-well mixture HTS; 110,000 tested, 0.39% active; inhibition, % at 5.5 µM; in the data active = inhibition above about 30%, passing the limit was not always enough; inconclusive = no clear call, values can overlap the other calls
HIV RNase H inh-2: confirmation of HIV-1 reverse transcriptase RNase H inhibitors; inhibition, % at 10 µM; 1,000 tested, 39% active; Recombinant RT RNase H, fluorescent RNA/DNA duplex cleavage; shares compounds with HIV RNase H inh-1; in the data active = inhibition above about 48%; inconclusive = no clear call, values can overlap the other calls
Hits are given with their value; 0 = inactive; ? = inconclusive; - = no result given.

SMILES	HIV RNase H inh-1	RmlC RmlD mix	HIV RNase H inh-2
CN(c1ncc(C(F)(F)F)cc1Cl)n1cc(C(N)=O)c2ccccc2c1=O	-	0	-
CC(=O)C(C(C)=O)c1c(Cl)c(O)c(O)c2c(C(=O)c3ccccc3)coc12	100	0	64
CCCCSc1nc2c(cnn2-c2ccc(F)cc2)c(=O)[nH]1	0	0	-
COCCNC(=O)c1ccc(CN2CCOCC2)cc1	-	0	-
CS(=O)(=O)N(Cc1ccccc1)c1ccccc1C(=O)N1CCN(c2ccccc2)CC1	-	0	-
CCOC(=O)C1CCN(C(C(=O)NC2CCCC2)c2ccc(C)cc2)CC1 (configuration not stated)	-	0	-
Cc1nc(SCC(=O)CC(=O)OC(C)C)c(C#N)c(C)c1C	0	0	-
CC(C)(C)C1=Nn2c(nnc2-c2ccccn2)SC1	64	0	70
Cc1ccc(C)c(Cn2c(=O)n(CCC(=O)NCc3ccco3)c(=O)c3ccccc32)c1	75	-	0
O=C(CSc1ccc2nnc(-c3cccc(F)c3)n2n1)NCC1CCCO1 (configuration not stated)	73	0	0
CC1CCN(S(=O)(=O)c2ccc(NC(=O)Cc3ccccc3)cc2)CC1	-	0	-
COC(=O)[C@@H]1C[C@H]2CC[C@H](O)C[C@H]2N1Cc1ccc(C)s1	-	0	-
CCOC(=O)N(c1ccccc1)P1(=S)OCC(C)O1 (configuration not stated)	0	0	-
C=CCn1c(SCC(=O)N2CCc3ccccc3C2)nc2sc(C)cc2c1=O	-	0	-
O=C(NCCc1ccccc1)c1ccc(Cl)nc1	-	0	-
CC1=C2C(CCS2(=O)=O)CC2(C1)C(=O)OC(C)(C)OC2=O (configuration not stated)	0	0	-
CCn1cc(/C=N/NS(=O)(=O)c2ccc(OC)cc2)c(C)n1	-	0	-
COc1cc(C)nc(SCC(N)=O)n1	62	0	0
COC(=O)c1ccccc1NC(=O)c1sc(N)nc1C	0	0	-
CCc1nnc(NC(=O)c2c(O)c3cccc4c3n(c2=O)CC4)s1	0	-	-
c1ccc(CCc2nn3c(Cc4ccccc4)nnc3s2)cc1	90	0	0
C=CCn1c(SCC(=O)OC)nc2sc3c(c2c1=O)CCN(C)C3	0	0	-
COc1ccc(N2Cc3ccccc3C2)cc1Cl	55	0	-
CCCCCOc1ccc(C2C(C(C)=O)=C(C)Nc3ncnn32)cc1OC (configuration not stated)	64	-	0
Cc1ccc(-c2nc3cnccn3c2Nc2ccccc2)o1	88	0	0
SMILES	HIV RNase H inh-1	RmlC RmlD mix	HIV RNase H inh-2
C#C[C@]1(O)CC[C@H]2[C@@H]3[C@H](C)CC4=C(CCC(=O)C4)[C@H]3CC[C@@]21C	-	0	-
O=C(COC(=O)c1cc(-c2ccco2)nc2ccccc12)NCc1ccccc1	-	0	-
COc1cc(-c2nc3cnccn3c2Nc2ccc(C)cc2)ccc1O	-	0	-
CCOCCCn1c(C)nc2c(c1=O)c1nc3ccccc3nc1n2CCC1=CCCCC1	0	-	-
Cc1cc(C(=O)N[C@H](c2ccccc2)[C@@]2(C)C[C@@H]2[C@@H](C)C(=O)Nc2ccc3ccccc3c2)n(C)n1	-	0	-
O=C(COc1cc(Cl)ccc1Cl)Nc1nnc(CC(=O)N2CCOCC2)s1	80	0	0
C/C=C/C(=O)N1CC2(CC(c3cccc(NC(=O)COc4ccc(Cl)cc4)c3)=NO2)C[C@@H]1C(N)=O (some centres not stated)	-	0	-
C/C=C/CSc1nc2c(c(=O)[nH]c(=O)n2C)n1Cc1ccc(C)cc1	80	0	72
CN(C(=S)Nc1ccc(F)cc1)C1(c2ccccc2Cl)CCCCC1=O (configuration not stated)	-	0	-
CCC(CC)c1nnc(NC(=O)CCCN2C(=O)c3ccccc3C2=O)s1	-	0	-
CC(=O)SCC(Cc1ccccc1)C(=O)NCC(=O)OCc1ccccc1 (configuration not stated)	-	0	-
CC1=NCCN1S(=O)(=O)c1cc(Cl)ccc1Cl	0	0	-
CCCCCCCCc1nnc(NC(=O)c2ccco2)s1	-	0	-
CCCCn1c(SCc2ccc(Cl)cc2)nc2c1c(=O)[nH]c(=O)n2C	54	0	0
O=C(Nc1nc(-c2cc3ccccc3oc2=O)cs1)c1ccco1	0	0	-
O=C(O)c1ccc(Cl)c2c1C1C=CCC1C(c1ccccn1)N2 (configuration not stated)	83	0	0
CCCn1c(SCC(=O)N2c3ccccc3CCc3ccccc32)nc2c1c(=O)n(C)c(=O)n2C	-	0	-
CC1(C)CC[C@]2(CO)[C@@H](O)C[C@]3(C)C(=CCC4[C@@]5(C)CC[C@H](O)C(C)(C)C5CC[C@]43C)[C@@H]2C1 (some centres not stated)	-	0	-
Cc1cc(C)c(C#N)c(=N)o1	92.8	-	73.8
COc1ccc(-c2nnc(-c3cc4ccccc4oc3=O)o2)cc1	-	0	-
CCn1cc(C(=O)N2CCN(c3cccc(Cl)c3)CC2)c2cc(OC)c(OC)cc2c1=O	-	0	-
CCOc1ccc(C(=O)OCC(=O)Nc2cc(C)on2)cc1OCC	-	0	-
c1ccc(-c2nnc3sc(-c4ccncc4)nn23)cc1	0	0	-
COCc1cc(C)nc2sc(C(=O)OC)c(N)c12	0	0	-
NC(=O)C1CCN(S(=O)(=O)c2cccc(C(=O)O)c2)CC1	-	0	-
SMILES	HIV RNase H inh-1	RmlC RmlD mix	HIV RNase H inh-2
COc1ccc(C(=O)CSc2nn3c(=O)c(C(C)(C)C)nnc3s2)cc1	0	0	-
Cc1cccn2c(=O)c3cc(C(=O)NC(C)C)c(=N)n(Cc4ccncc4)c3nc12	0	-	-
COc1ccccc1/C=c1\sc2nc(-c3ccncc3)nn2c1=O	0	-	-
COc1cc(NS(=O)(=O)c2ccc(NC(=O)CSC3=NCCS3)cc2)nc(OC)n1	54	-	0
CCC1(C)Cc2c(sc3nnn(Cc4ccccc4Cl)c(=O)c23)CO1 (configuration not stated)	-	0	-
COc1ccc(Br)cc1/C=c1\sc2nc(-c3ccco3)nn2c1=O	73	0	?
C=CCSc1nc2c(c(=O)[nH]c(=O)n2C)n1CC	69	0	75
CC(C)OC(=O)CSc1nnc(SCc2cccc3ccccc23)s1	-	0	-
C=C1C(=O)O[C@@H]2[C@H]1[C@@H](OC(=O)/C(C)=C/C)C/C(C)=C\C(=O)/C=C(\C)[C@@H]2O	-	0	-
Cn1c(=O)[nH]c(=O)c2c1nc(N1CCOCC1)n2CCSc1ncccn1	0	-	-
COC(=O)C1=CN(CC2CCCO2)C=C(C(=O)OC)C1c1ccsc1 (configuration not stated)	0	58	-
CCOC(=O)c1cnn2c(C(F)(F)F)cc(-c3ccccc3)nc12	0	0	-
CCOC(=O)c1c2c(c(=S)n(-c3ccccc3)c1N)CCC2	0	0	-
COc1ccc(Oc2c(C)oc3c(CN(C)C)c(O)ccc3c2=O)cc1	0	0	-
O=C1C(Cl)=C(N2CCCCC2)C(=O)N1c1ccccc1Cl	72	0	0
COc1cccc(C(c2sc3nc(C)nn3c2O)N2CCc3ccccc3C2)c1 (configuration not stated)	81.5	0	0
COC(=O)c1ccc(CSc2nc3c(cnn3-c3ccc(F)cc3)c(=O)[nH]2)o1	0	0	-
CC1(C)CC(=O)C2=C(C1)OC1=C(C(=O)CC(C)(C)C1)C2c1ccc(O)cc1O	56	0	0
O=C(CCC1CCCC1)NC1CCCCC1	-	0	-
O=C(Nc1ccc(N2CCOCC2)cc1)Nc1cnsn1	67	0	0

Screens as filed in PubChem BioAssay.
